{
  "source": "the supplement of paper PMC12282887",
  "system": "E. coli BW25113 marRABp lux reporter",
  "experiment": "promoter activity interaction Z-score (Lux/OD deviation from empty-vector control); higher = stronger promoter induction by the compound",
  "description": "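E. coli BW25113 (wild type or ΔmarA/ΔsoxS/Δrob) carrying pTU175 luxCDABE promoter reporters was grown in LB in 384-well plates at 37°C with each of 94 compounds at 4 two-fold concentrations, in biological duplicates. Luminescence and OD600 were read every 30 min for 12 h and integrated as AUC over 8 h (0-8 h WT, 1-9 h mutants). Lux AUC was divided by OD AUC; the interaction score is the residual of a Huber robust fit of each promoter against the empty-vector control, then Z-transformed per promoter.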",
  "note": "± gives the standard deviation of the averaged measurements.",
  "data": [
    {"smiles": "CC1(C)S[C@@H]2[C@H](NC(=O)Cc3ccccc3)C(=O)N2[C@H]1C(=O)O", "note": "[Penicillin G]", "values": [
      {"measurement": "promoter activity interaction Z-score", "setting": "0.47 µg/ml, genetic background: wild type", "value": "-0.0595 ± 0.01"},
      {"measurement": "promoter activity interaction Z-score", "setting": "0.47 µg/ml, genetic background: ΔmarA", "value": "-0.219 ± 0.31"},
      {"measurement": "promoter activity interaction Z-score", "setting": "0.47 µg/ml, genetic background: Δrob", "value": "-0.0723 ± 0.22"},
      {"measurement": "promoter activity interaction Z-score", "setting": "0.47 µg/ml, genetic background: ΔsoxS", "value": "0.0424 ± 0.095"},
      {"measurement": "promoter activity interaction Z-score", "setting": "0.93 µg/ml, genetic background: wild type", "value": "0.124 ± 0.25"},
      {"measurement": "promoter activity interaction Z-score", "setting": "0.93 µg/ml, genetic background: ΔmarA", "value": "-0.178 ± 0.24"},
      {"measurement": "promoter activity interaction Z-score", "setting": "0.93 µg/ml, genetic background: Δrob", "value": "-0.0814 ± 0.19"},
      {"measurement": "promoter activity interaction Z-score", "setting": "0.93 µg/ml, genetic background: ΔsoxS", "value": "0.103 ± 0.11"},
      {"measurement": "promoter activity interaction Z-score", "setting": "1.9 µg/ml, genetic background: wild type", "value": "-0.36 ± 0.024"},
      {"measurement": "promoter activity interaction Z-score", "setting": "1.9 µg/ml, genetic background: ΔmarA", "value": "-0.244 ± 0.026"},
      {"measurement": "promoter activity interaction Z-score", "setting": "1.9 µg/ml, genetic background: Δrob", "value": "-0.221 ± 0.14"},
      {"measurement": "promoter activity interaction Z-score", "setting": "1.9 µg/ml, genetic background: ΔsoxS", "value": "0.0691 ± 0.16"},
      {"measurement": "promoter activity interaction Z-score", "setting": "3.7 µg/ml, genetic background: wild type", "value": "-0.195 ± 0.22"},
      {"measurement": "promoter activity interaction Z-score", "setting": "3.7 µg/ml, genetic background: ΔmarA", "value": "-0.122 ± 0.053"},
      {"measurement": "promoter activity interaction Z-score", "setting": "3.7 µg/ml, genetic background: Δrob", "value": "0.035 ± 0.11"},
      {"measurement": "promoter activity interaction Z-score", "setting": "3.7 µg/ml, genetic background: ΔsoxS", "value": "-0.0494 ± 0.053"}
    ]},
    {"smiles": "NC[C@H](O)c1ccc(O)c(O)c1", "note": "[Noradrenalin]", "values": [
      {"measurement": "promoter activity interaction Z-score", "setting": "20 µg/ml, genetic background: wild type", "value": "0.189 ± 0.16"},
      {"measurement": "promoter activity interaction Z-score", "setting": "20 µg/ml, genetic background: ΔmarA", "value": "0.444 ± 0.053"},
      {"measurement": "promoter activity interaction Z-score", "setting": "20 µg/ml, genetic background: Δrob", "value": "0.108 ± 0.12"},
      {"measurement": "promoter activity interaction Z-score", "setting": "20 µg/ml, genetic background: ΔsoxS", "value": "0.239 ± 0.13"},
      {"measurement": "promoter activity interaction Z-score", "setting": "39.9 µg/ml, genetic background: wild type", "value": "0.0664 ± 0.085"},
      {"measurement": "promoter activity interaction Z-score", "setting": "39.9 µg/ml, genetic background: ΔmarA", "value": "0.371 ± 0.24"},
      {"measurement": "promoter activity interaction Z-score", "setting": "39.9 µg/ml, genetic background: Δrob", "value": "0.256 ± 0.08"},
      {"measurement": "promoter activity interaction Z-score", "setting": "39.9 µg/ml, genetic background: ΔsoxS", "value": "0.078 ± 0.037"},
      {"measurement": "promoter activity interaction Z-score", "setting": "79.8 µg/ml, genetic background: wild type", "value": "0.253 ± 0.15"},
      {"measurement": "promoter activity interaction Z-score", "setting": "79.8 µg/ml, genetic background: ΔmarA", "value": "-0.0312 ± 0.044"},
      {"measurement": "promoter activity interaction Z-score", "setting": "79.8 µg/ml, genetic background: Δrob", "value": "-0.0145 ± 0.019"},
      {"measurement": "promoter activity interaction Z-score", "setting": "79.8 µg/ml, genetic background: ΔsoxS", "value": "0.36 ± 0.27"},
      {"measurement": "promoter activity interaction Z-score", "setting": "159.6 µg/ml, genetic background: wild type", "value": "0.17 ± 0.12"},
      {"measurement": "promoter activity interaction Z-score", "setting": "159.6 µg/ml, genetic background: ΔmarA", "value": "-0.0497 ± 0.011"},
      {"measurement": "promoter activity interaction Z-score", "setting": "159.6 µg/ml, genetic background: Δrob", "value": "0.0596 ± 0.2"},
      {"measurement": "promoter activity interaction Z-score", "setting": "159.6 µg/ml, genetic background: ΔsoxS", "value": "0.217 ± 0.22"}
    ]}
  ]
}
